Bioassay records: PubChem, several laboratories
Mdm2-MdmX inh: human Mdm2/MdmX binding inhibition. SaOS-2 split-luciferase Mdm2/MdmX complementation, luminescence. inhibition, % at 8 µM. actives 3% (n = 330,000). AID 485346;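 active = inhibition of at least 50% at 8 µM in the primary screen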
Target sequence (O15151 whole entry, looked up): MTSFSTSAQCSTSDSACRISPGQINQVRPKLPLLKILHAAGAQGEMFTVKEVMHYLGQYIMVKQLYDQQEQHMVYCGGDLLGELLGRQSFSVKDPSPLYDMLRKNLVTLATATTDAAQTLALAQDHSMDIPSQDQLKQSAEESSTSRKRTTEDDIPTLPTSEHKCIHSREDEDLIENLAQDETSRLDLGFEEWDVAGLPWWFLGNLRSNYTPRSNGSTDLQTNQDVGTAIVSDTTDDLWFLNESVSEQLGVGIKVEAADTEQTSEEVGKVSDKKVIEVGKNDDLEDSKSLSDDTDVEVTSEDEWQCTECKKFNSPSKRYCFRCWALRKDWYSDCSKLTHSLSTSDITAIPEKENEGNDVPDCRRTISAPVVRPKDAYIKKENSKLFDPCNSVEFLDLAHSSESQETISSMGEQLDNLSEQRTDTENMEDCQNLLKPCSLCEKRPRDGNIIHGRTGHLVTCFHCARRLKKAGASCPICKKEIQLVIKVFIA
Target sequence (Q00987 whole entry, looked up): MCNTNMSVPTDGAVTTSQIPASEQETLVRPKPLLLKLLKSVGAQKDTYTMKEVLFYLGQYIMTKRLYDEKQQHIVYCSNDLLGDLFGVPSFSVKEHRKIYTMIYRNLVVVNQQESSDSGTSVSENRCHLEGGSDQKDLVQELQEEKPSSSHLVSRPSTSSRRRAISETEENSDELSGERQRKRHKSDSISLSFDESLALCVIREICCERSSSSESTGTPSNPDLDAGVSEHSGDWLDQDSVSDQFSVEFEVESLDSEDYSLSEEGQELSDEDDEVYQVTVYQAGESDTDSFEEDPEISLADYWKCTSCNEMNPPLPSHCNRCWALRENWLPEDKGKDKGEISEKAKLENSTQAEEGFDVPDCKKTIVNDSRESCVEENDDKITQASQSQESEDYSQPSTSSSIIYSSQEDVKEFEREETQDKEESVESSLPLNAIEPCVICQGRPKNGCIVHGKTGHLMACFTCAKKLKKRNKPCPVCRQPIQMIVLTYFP
Calb FLC: affects C. albicans growth with fluconazole; C. albicans CaCi-2 (fluconazole-resistant clinical isolate) + fluconazole, Alamar Blue growth, 48 h; growth inhibition, % (concentration not given with the values); actives 0.57% (n = 300,000); AID 1979;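 active = growth inhibition above about 58% in most replicates, limit read from the data, passing the limit was not always enough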;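 also: all wells also contain fluconazole at 8 µg/ml as a sub-toxic cotreatment; 0% = median of DMSO wells and 100% = median of geldanamycin control wells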
Beta apoptosis: beta cell apoptosis inhibition; INS-1E cytokine-induced death, ATP luminescence, 48 h; percent of positive-control rescue, neutral wells zero; protection from apoptosis, % (no concentration beside the values); actives 0.8% (n = 300,000);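 active = Every replicate reaches about 75%, or at least half do and their mean reaches it too, limit read from the data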;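 also: 0% = cytokine-treated negative control wells and 100% = positive control rescue; higher means more ATP so stronger rescue from cytokine killing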
MPTP inh: inhibitors of mitochondrial permeability transition pore | isolated mouse mitochondria, Ca2+ swelling absorbance, 30 min | AID 602449 | inhibition, % at 10 µM | actives 1.4% (n = 360,000);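 active = inhibition of 50% or more, scaled per plate between neutral and stimulator controls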;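 also: 0% = DMSO wells given calcium and 100% = 1 mM EGTA wells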
CSC inhib: cancer stem cell inhibition; actives 1.1% (n = 300,000); AID 2717; cancer stem cell-like cells viability, luminescence; inhibition, % at 7.5 µM; in the data active = inhibition above about 75%; tested in HMLE shEcad cells
Mdm2-MdmX conf: confirmation of human Mdm2/MdmX interaction inhibitors; inhibition, % at 8 µM; Mdm2-MdmX binding, luminescent assay; shares compounds with Mdm2-MdmX inh; actives 55% (n = 10,000); in the data active = inhibition above about 40%
FLuc counter: full-length luciferase inhibition in Mdm2/MdmX counter-screen | SaOS-2 full-length luciferase counterscreen, luminescence | shares compounds with Mdm2-MdmX inh | actives 77% (n = 6,200) | inhibition, % at 8 µM | AID 504607;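 active = mean inhibition at 8 µM reaching about 37%, which flags the compound as non-specific, limit read from the data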;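 also: p53-null SaOS-2 cells with luciferase driven by a doxycycline-inducible promoter; compound on cells about two nights before reading with doxycycline added after day one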
Numbers without * were called inactive; . = no result shown; + = active, no number. The list is not random: actives were taken first. Their share in the collection is about 4.8%.

SMILES	Mdm2-MdmX inh	Calb FLC	Beta apoptosis	MPTP inh	CSC inhib	Mdm2-MdmX conf	FLuc counter
COc1ccc(Nc2cc3n(c(=O)n2)CCc2cc(OC)c(OC)cc2-3)cc1	24.0	1.6	19.5	1.2	15.9	.	.
COc1cccc(CN2CCN(Cc3cccc(Oc4ccccc4)c3)CC2)c1OC	0.3	-11.0	-6.8	3.1	30.6	.	.
Cc1ccc(C)c(NC(=S)NNC(=O)c2cc3c(s2)CCC(C)C3)c1 (stereo not drawn)	26.9	0.6	-7.9	12.1	2.0	.	.
N#Cc1cccc(N2[C@@H](Cc3cc4ccccc4n3Cc3ccccc3)COC[C@H]2Cc2ccc3ccccc3c2)c1	.	.	.	-0.6	.	.	.
Cc1ccc(Cn2c(=N)c(C(=O)NC3CCCC3)cc3c(=O)n4ccccc4nc32)cc1	50.2*	-1.1	0.4	-1.5	-1.7	4.5	.
Cc1ccc(C)c(N2CCN(C(=O)Cc3c(C(=O)O)[nH]c4ccc(Cl)cc34)CC2)c1	-5.5	12.9	-5.8	2.3	0.9	.	.
COC(=O)c1ccccc1NC1=C/C(=N\S(=O)(=O)c2cccs2)c2ccccc2C1=O	100.2*	37.8	96.1*	7.2	102.2*	79.2*	58.1*
CCCCNc1c(-c2cccc(-c3cc(C(C)=O)cs3)c2)nc2ccc(C)cn12	81.3*	0.6	1.7	11.2	125.3*	57.8*	59.7*
COC(=O)CN1C(c2ccccc2)=Nc2ccc(Cl)cc2C1c1ccccc1 (stereo not drawn)	5.6	6.5	2.5	-2.4	-1.6	.	.
CCCCC1Cc2[nH]c(=S)[nH]c(=O)c2C(c2cccc3ccccc23)O1 (stereo not drawn)	.	.	.	-1.1	.	.	.
O=C(N/N=C/C=C/c1ccccc1)c1n[nH]c2c1CCC2	62.6*	-2.3	11.7	-1.2	77.1*	56.0*	95.2*
O=C(Nc1nc(-c2ccccn2)cs1)c1ccc(F)c(S(=O)(=O)N2CCOCC2)c1	75.6*	.	89.1*	-2.6	.	86.2*	25.6
CCCc1c(-c2ccc(Cl)cc2)ncn1Cc1cccc(-c2ccccc2)c1	.	.	.	1.0	.	.	.
COC(=O)C1CN(C(=O)COc2ccc(C)cc2)c2ccccc2O1 (stereo not drawn)	-26.0	-1.2	0.3	-0.6	-10.2	.	.
NC(=O)c1nn(-c2ccccc2)nc1NC(=O)Cn1nnc(-c2ccccc2)n1	60.9*	-4.8	-3.6	-0.2	1.2	-6.3	.
CC(=O)NC(c1ccccc1)c1nc(-c2cnc3ccccc3c2)cs1 (stereo not drawn)	.	.	.	0.2	.	.	.
Cc1ccc(NC(=S)NNC(=S)Nc2ccc(C)cc2C)cc1	71.3*	49.7	-3.9	42.6	3.5	52.3*	93.7*
COCCCNC(=S)Nc1cc2oc3ccccc3c2cc1OC	54.6*	-20.2	-2.6	-0.7	-3.9	40.8*	89.8*
COc1cccc(/C=N/Nc2ccc([N+](=O)[O-])cn2)c1O	93.1*	97.2*	119.3*	4.3	122.8*	91.2*	52.9*
Cc1cc(Cl)c2oc(C(=O)N3CCN(c4ccncc4)CC3)c(C)c2c1	90.0*	-10.9	48.4	-0.1	82.8*	51.5*	57.3*
CC(=O)Nc1ccc2oc(-c3ccccc3Br)nc2c1	-155.6	5.0	-3.9	1.5	4.2	.	.
CCOC(=O)c1c(NC(=O)c2ccc(S(=O)(=O)N3CCOCC3)cc2)sc2c1CCN(C)C2	22.4	-25.8	-2.9	-1.0	19.7	.	.
COc1ccc(C(=O)c2ccc(Br)cc2)c2ccccc12	52.2*	-1.6	1.6	3.1	70.8	52.7*	79.9*
C(=N\Nc1nc2ccccc2[nH]1)/c1cccc2cccnc12	65.2*	1.7	.	3.2	100.4*	66.4*	45.1*
Cc1nn(C2CC(O)C(O)C(CO)O2)c(=O)[nH]c1=O (stereo not drawn)	.	.	.	0.3	.	.	.
SMILES	Mdm2-MdmX inh	Calb FLC	Beta apoptosis	MPTP inh	CSC inhib	Mdm2-MdmX conf	FLuc counter
COc1ccc(OC)c(/C=C2\SC(=S)N(Cc3cccnc3)C2=O)c1	72.9*	30.4	31.7	4.0	51.8	43.5*	49.2*
COc1ccc(-c2cc(=O)oc3c(C)c(OC(=O)c4cccs4)ccc23)cc1	85.0*	.	9.4	18.2	12.8	47.2*	32.9
O=S(=O)(c1ccc(NC(=S)N/N=C/c2c3ccccc3cc3ccccc23)cc1)N1CCOCC1	58.2*	.	-0.6	3.6	6.7	8.8	.
O=S(=O)(c1ccc(NC(=S)N/N=C/c2ccc(Oc3ccccc3)cc2)cc1)N1CCOCC1	63.9*	7.0	5.0	8.3	-2.4	38.0	85.0*
COc1ccc(C(=O)CC(=O)C(=O)Nc2ccc(Cl)cc2)cc1	.	-15.9	4.9	3.6	6.4	.	.
CN1CCN(S(=O)(=O)c2cccc(C(=O)Oc3ccccc3Cl)c2)CC1	12.4	5.0	-7.0	-1.2	-8.3	.	.
